Reference: PubChem BioAssay (NCATS)
Results filed as inconclusive are left out. Activity calls are given as the source filed them. Calls come from the whole dose curve; as a rule, active = well fitted curve in the direction sought with a large enough effect; inconclusive = small, poorly fitted or top-dose-only effect, or another doubt; inactive = no such curve, though single readings can be large; an effect the other way counts as inactive or inconclusive. Where a SMILES comes first, the peptide text is derived from it. Bridges are numbered along the chain shown (N, C = ends). [ ]: non-standard residue; d: D form. The star is where a group is joined. ξ: configuration not given here. ξPhe(βξ-Me) = CC(c1ccccc1)C(N)C(=O)O; X1 = CCC(C)C(N)C1=NC(C(=O)*)CS1; dOrn = NCCC[C@@H](N)C(=O)O; GABA = NCCCC(=O)O

Tests used:
[1] = system: HACAT; assay: qHTS assay to identify novel small-molecules to repurpose for Merkel cell carcinoma treatment (AID 1296009); settings: MCC and control cell lines, CellTiter-Glo viability, 72 h; at 44.8 µM (top of the series) unless noted; note: nearly all actives have a fitted effect of over 60% in size
Method in brief: (§1)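 After compound transfer in DMSO, plates were kept 72 hr at 37 degree celsius. Luminescent ATP signal from CellTiter-Glo served as viability measure, normalized against DMSO and no-cell controls.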

[2] = system: HEK293T; assay: as above; settings: MCC and control cell lines, CellTiter-Glo viability, 72 h; series mostly up to 44.8 µM
Method in brief: as §1

[3] = system: C33A; assay: Primary qHTS to identify gynecologic anti-cancer compounds using libraries of approved drugs and bioactive compounds (AID 1345084); settings: Gynecologic cancer cell panel viability, ATPlite luminescence, 48 h; series mostly up to 57.5 µM; note: nearly all actives have a fitted effect of over 55% in size
Method in brief: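 Luminescence from the ATPlite ATP-monitoring reagent indicates viable cell number; lower signal means cytotoxicity. Cells received compound 16 h after seeding and were exposed for 48 h across five concentrations.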

[4] = system: NIH3T3; assay: qHTS assay to identify novel small-molecules to repurpose for Merkel cell carcinoma treatment (AID 1296009); settings: MCC and control cell lines, CellTiter-Glo viability, 72 h; at 44.8 µM (top of the series) unless noted; note: nearly all actives have a fitted effect of over 60% in size
Method in brief: as §1

[5] = system: MCC-13; assay: as above; settings: MCC and control cell lines, CellTiter-Glo viability, 72 h; series mostly up to 46 µM
Method in brief: as §1

[6] = system: MCC-26; assay: as above; settings: MCC and control cell lines, CellTiter-Glo viability, 72 h; series mostly up to 46 µM
Method in brief: as §1

[7] = system: MKL-1; assay: as above; settings: MCC and control cell lines, CellTiter-Glo viability, 72 h; series mostly up to 46 µM
Method in brief: as §1

[8] = system: MKL-2; assay: as above; settings: MCC and control cell lines, CellTiter-Glo viability, 72 h; series mostly up to 46 µM
Method in brief: as §1

[9] = system: UISO; assay: as above; settings: MCC and control cell lines, CellTiter-Glo viability, 72 h; series mostly up to 46 µM
Method in brief: as §1

[10] = system: WaGa; assay: as above; settings: MCC and control cell lines, CellTiter-Glo viability, 72 h; series mostly up to 46 µM
Method in brief: as §1
% is set by controls: 0 for no effect and ±100 for the full control effect.

CO[C@H]1C=C2C(CC[C@H](O[C@@H]3O[C@H](CO)[C@@H](O)[C@@H](O)[C@H]3O)C2(C)C)[C@]2(C)CC[C@]3(C)C([C@H](C)C(O)C(C=C(C)C)O[C@@H]4O[C@H](CO)[C@@H](O)[C@@H](O)[C@H]4O)CC[C@@]3(C)C12 (some centres undefined)
inactive: outcome [1] inactive [at 9.27 µM] | outcome [2] inactive [at 9.27 µM] | activity change, negative = cytotoxicity [3] -3.11% [at 11.6 µM]

C=C1CC2(C(=O)O)CC1CCC2C1(C)CCCC2(C)C(=O)OC(O)C21 (centres undefined)
inactive: outcome [1] | Potency [2] | Potency [3]

CC(=C/C(=O)O)/C=C/[C@]1(O)[C@@]2(C)CO[C@]1(C)C[C@H](O[C@@H]1O[C@H](CO)[C@@H](O)[C@H](O)[C@H]1O)C2
inactive: outcome [1] inactive [at 17.4 µM] | Potency [2] | Potency [3]

CC1(C)CC[C@]2(C(=O)O[C@@H]3O[C@H](CO)[C@@H](O)[C@H](O)[C@H]3O)CC[C@]3(C)C(=CCC4[C@@]5(C)C[C@@H](O)[C@H](O)[C@@](C)(CO)C5CC[C@]43C)C2C1 (some centres undefined)
inactive: outcome [1] inactive [at 17.4 µM] | Potency [2] | Potency [3]

C=C1C2(CCC(=O)OC2(C)C)CC(OC(=O)/C(C)=C/C)C2(C)C13OC14C(=O)OC(C)(C(=O)C12C(=O)OC4C)C3OC(C)=O (centres undefined)
inactive: outcome [1] inactive [at 17.4 µM] | Potency [2] | Potency [3]

O=C(O)[C@H]1CCCC[C@H]1C(=O)N1CCc2ccccc2[C@H]1CN1C(=O)c2ccccc2C1=O
inactive: outcome [1] | Potency [2] | Potency [3]

C=CC1(C)C=C2C(=O)CC3C(C)(C)CCCC3(C(=O)O)C2(O)CC1 (centres undefined)
inactive: outcome [1] | Potency [2] | Potency [3]

C/C=C(\C)C(=O)O[C@@H]1CC2[C@@H](CC=C3C[C@@H](O[C@H]4C[C@H](OC)[C@H](O[C@H]5C[C@H](OC)[C@H](O[C@H]6C[C@H](OC)[C@H](O[C@H]7C[C@@H](OC)[C@H](O[C@@H]8O[C@H](CO)[C@@H](O)[C@H](O)[C@H]8O)[C@@H](C)O7)[C@@H](C)O6)[C@@H](C)O5)[C@@H](C)O4)CC[C@@]32C)[C@@]2(O)CC[C@H](C(C)=O)[C@@]12C (some centres undefined)
inactive: outcome [1] inactive [at 9.27 µM] | outcome [2] inactive [at 9.27 µM] | activity change, negative = cytotoxicity [3] 1.71% [at 6.55 µM]

C=C1C(=O)OC2/C=C(\C)CC/C=C(\C(=O)O)CC/C=C(\C)CCC12 (centres undefined)
inactive: outcome [1] | Potency [2] | Potency [3]

CC12CCC3C(C)(C)C(O)CCC3(C)C1Cc1c(oc(C(=O)O)cc1=O)O2 (centres undefined)
inactive: outcome [1] | Potency [2] | Potency [3]

C=C1CC/C=C(/CO)C(=O)C[C@@H]2[C@@H]1CC2(C)C
inactive: outcome [1] | Potency [2] | Potency [3]

CCOc1nc2cccc(C(=O)O)c2n1Cc1ccc(-c2ccccc2-c2noc(=O)[nH]2)cc1
inactive: outcome [1] | Potency [2] | Potency [3]

Cc1nn(C)c(COc2ccc(N3CCN(S(=O)(=O)N(C)C)CC3)cc2)c1-c1cccc2c(CCCOc3cccc4ccccc34)c(C(=O)O)n(CCN3CCOCC3)c12
inactive: outcome [1] | Potency [2] | Potency [3]

CC(C)CNC(=O)/C=C/CCCCc1ccc2c(c1)OCO2
inactive: outcome [1] | Potency [2] | Potency [3]

CC(=O)Oc1cc2c(s1)CCN([C@H](C(=O)C1CC1)c1ccccc1F)C2
inactive: outcome [1] | Potency [2] | Potency [3]

CC1(C)CC[C@]2(C(=O)O)CC[C@]3(C)C(=CCC4[C@@]5(C)C[C@H](O)[C@H](O[C@@H]6OC[C@H](O)[C@H](O)[C@H]6O)[C@@](C)(CO)C5CC[C@]43C)[C@@H]2C1 (some centres undefined)
inactive: outcome [1] inactive [at 17.4 µM] | Potency [2] | Potency [3]

c1ccc(Nc2nc3c(s2)CCCc2[nH]ncc2-3)nc1
inactive: outcome [1] | Potency [2] | Potency [3]

COC(=O)C1=CO[C@@H](O[C@@H]2O[C@H](COC(=O)/C=C/c3cc(OC)c(O)c(OC)c3)[C@@H](O)[C@H](O)[C@H]2O)[C@@H]2C(CO)=CC[C@H]12
inactive: outcome [1] inactive [at 17.4 µM] | Potency [2] | Potency [3]

CC1CCC2(C)C(CC(O)C(O)C23CO3)C1(C)CCC1=CC(=O)OC1O (centres undefined)
inactive: outcome [1] inactive; activator | Potency [2] | Potency [3]

CCC(CC)n1ccc2c(C(=O)NCc3c(C)cc(C)[nH]c3=O)cc(C#N)cc21
inactive: outcome [1] | Potency [2] | Potency [3]

COc1cc(C)c(C(=O)O[C@H]2[C@@H](O)[C@H](n3ccc(=O)[nH]c3=O)O[C@@H]2CO)c(OC)c1
inactive: outcome [1] inactive [at 17.4 µM] | Potency [2] | Potency [3]

Cc1cc(O)cc(Oc2cc(C)c(C(=O)O)c(O)c2)c1
inactive: outcome [1] | Potency [2] | Potency [3]

COc1ccc(/C=C/C(=O)O[C@H]2[C@@H]3C=CO[C@@H](O[C@@H]4O[C@H](CO)[C@@H](O)[C@H](O)[C@H]4O)[C@@H]3[C@@]3(CO)O[C@@H]23)cc1O
inactive: outcome [1] inactive [at 17.4 µM] | Potency [2] | Potency [3]

O=C(c1ccccn1)c1cnn2c(-c3ccncc3)ccnc12
inactive: outcome [1] | Potency [2] | Potency [3]

O=C1CC(c2ccc([N+](=O)[O-])cc2)=NN1c1ccccc1
inactive: outcome [1] | Potency [2] | Potency [3]

CC(C)CC1NC(=O)C(C(C)c2ccccc2)NC(=O)C(C(C)C)NC(=O)C(C)NC(=O)CCCNC(=O)C(Cc2c[nH]c3ccccc23)NC(=O)C(C)NC1=O (stereo not drawn) (cyclo([GABA]AV[ξPhe(βξ-Me)]LAW); configuration not given here)
inactive: outcome [1] inactive [at 17.4 µM] | Potency [2] | Potency [3]

O=C(OCc1cccc(O)c1O[C@@H]1O[C@H](CO)[C@@H](O)[C@H](O)[C@H]1O)C1(O)C(=O)C2C=CC1C1C=CC(=O)C(O)(C(=O)OCc3cccc(O)c3O[C@@H]3O[C@H](CO)[C@@H](O)[C@H](O)[C@H]3O)C21 (some centres undefined)
inactive: outcome [1] inactive [at 9.27 µM] | outcome [2] inactive [at 9.27 µM] | activity change, negative = cytotoxicity [3] -2.5% [at 11.6 µM]

COc1cc(O[C@@H]2O[C@H](CO)[C@@H](O)[C@H](O)[C@H]2O)c(CCC(=O)OC[C@H]2O[C@@H](Oc3cc(OC)c(C4OC(=O)C(C)(O)C4O)cc3CCC(=O)O)[C@H](O)[C@@H](O)[C@@H]2O)cc1C1OC(=O)C(C)(O)C1O (some centres undefined)
inactive: outcome [1] inactive [at 9.27 µM] | outcome [2] inactive [at 9.27 µM] | activity change, negative = cytotoxicity [3] -6.26% [at 11.6 µM]

C[C@H]1[C@H](C)CC[C@]2(C(=O)O)CC[C@]3(C)C(=CC[C@@H]4[C@@]5(C)C[C@@H](O)[C@H](O)[C@@](C)(CO)[C@@H]5CC[C@]43C)[C@H]12
inactive: outcome [1] | Potency [2] | Potency [3]

O=C(c1ccc(NS(=O)(=O)c2cccc3cccnc23)cc1)N1CCN(CC2CC2)CC1
inactive: outcome [1] | Potency [2] | Potency [3]

C/C=C1/[C@H](O[C@@H]2O[C@H](CO)[C@@H](O)[C@H](O)[C@H]2O)OC=C(C(=O)OC)[C@H]1CC(=O)O[C@@H]1O[C@H](CO)[C@@H](O)[C@H](O)[C@H]1O
inactive: outcome [1] inactive [at 17.4 µM] | Potency [2] | Potency [3]

C=C1CCC(OC(C)=O)C2(C)CC3(O)OC(=O)C(C)=C3CC12 (centres undefined)
inactive: outcome [1] | Potency [2] | Potency [3]

CC1=CC(=O)CC(C)(C)C1(O)CCC(C)O (centres undefined)
inactive: outcome [1] | Potency [2] | Potency [3]

C/C=C(\C)C(=O)O[C@H]1[C@H](O)[C@]2(COC(C)=O)[C@H](O)C[C@]3(C)C(=CCC4[C@@]5(C)CC[C@H](O[C@@H]6O[C@H](C(=O)O)[C@@H](O[C@@H]7O[C@H](CO)[C@@H](O)[C@H](O)[C@H]7O)[C@H](O)[C@H]6O[C@@H]6O[C@H](CO)[C@@H](O)[C@H](O)[C@H]6O)[C@](C)(CO)C5CC[C@]43C)[C@@H]2CC1(C)C (some centres undefined)
inactive: outcome [1] inactive [at 9.27 µM] | outcome [2] inactive [at 9.27 µM] | activity change, negative = cytotoxicity [3] 1.25% [at 11.6 µM]

CC1(C)CCCC2(C)C(CO)C3CCC2C31 (centres undefined)
inactive: Potency [2] | outcome [4] | Potency [3]

COc1c(C)c(C(=O)c2ccc(N)c(C(=O)O)c2)n2ccccc12
inactive: outcome [1] | Potency [3]

CC(=O)OC(C)OC(=O)C(C)c1ccc(-c2ccccc2)c(F)c1 (centres undefined)
inactive: outcome [1] | outcome [5] | outcome [6] | outcome [7] | outcome [8] | outcome [4] | outcome [9] | outcome [10] | Potency [3]

OC1COC(OCC2OC(OCCc3ccccc3)C(O)C(O)C2O)C(O)C1O (centres undefined)
inactive: Potency [2] | outcome [4] inactive [at 17.4 µM] | Potency [3]

CC[C@H]1OC(=O)C[C@@H](O)[C@H](C)[C@@H](O[C@@H]2O[C@H](C)[C@@H](O)[C@H](N(C)C)[C@H]2O)[C@@H](CCN2C[C@H](C)C[C@H](C)C2)C[C@@H](C)C(=O)/C=C/C(C)=C/[C@@H]1CO[C@@H]1O[C@H](C)[C@@H](O)[C@@H](OC)[C@H]1OC
inactive: outcome [1] | outcome [4] | Potency [3]

C=C1C2=CC(O)C(C)C1(C)CC/C(C)=C/CCC1(C)OC1C2=O (centres undefined)
inactive: Potency [2] | outcome [4] | Potency [3]

CCC(=O)N[C@@H]1Cc2ccccc2[C@H](c2ccccc2)C1
inactive: Potency [2] | outcome [4] | Potency [3]

CC(C)=CCCC1(C)Oc2cc3c(c4c2C2C(O4)C(C)(O)CCC21)CN(C(CCC(=O)O)C(=O)O)C3=O (centres undefined)
inactive: Potency [2] | outcome [4] inactive [at 17.4 µM] | Potency [3]

Cc1cc(Nc2ncc(Cl)c(Nc3ccccc3S(=O)(=O)C(C)C)n2)c(OC(C)C)cc1C1CCNCC1
inactive: outcome [1] | outcome [4] | Potency [3]

O=C(O)c1cc(O)c2cccc(O)c2c1O[C@@H]1O[C@H](CO)[C@@H](O)[C@H](O)[C@H]1O
inactive: Potency [2] | outcome [4] | Potency [3]

CCC(C)C(N)C1=NC(C(=O)N[C@@H](CC(C)C)C(=O)N[C@H](CCC(=O)O)C(=O)N[C@H](C(=O)N[C@H]2CCCCNC(=O)[C@H](CC(N)=O)NC(=O)[C@@H](CC(=O)O)NC(=O)[C@H](Cc3cnc[nH]3)NC(=O)[C@@H](Cc3ccccc3)NC(=O)[C@H]([C@@H](C)CC)NC(=O)[C@@H](CCCN)NC2=O)[C@@H](C)CC)CS1 (some centres undefined) (X1-L[dE]IK[dOrn]I[dF]H[dD]N; lactam 4-C)
inactive: outcome [1] inactive [at 17.4 µM] | Potency [3]
